In test [1] the test system is Plasmodium falciparum Sir2 (PF13_0152, Sir2A). The test is described as follows: pfSir2 binders on small-molecule microarrays, primary screen, biochemical, small-molecule microarray, 635 nm fluorescence (AID 1098).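 Also: score merges spot fluorescence intensity with its signal-to-noise ratio.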 Particulars: small-molecule microarray binding, fluorescence 635 nm; higher = more signal.
A short description of test [2]: small-molecule microarray binders of probe aDKK1, primary screen, biochemical, biotinylated probe, 635/667 nm fluorescence (AID 1099).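 Also: score merges 667nm spot fluorescence with signal to noise across triplicate slides.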 The note with it: higher = more signal.
Test [3] is described as follows: small-molecule microarray binders of probe aCHRDL2, primary screen, biochemical, biotinylated probe, 635/667 nm fluorescence (AID 1100). The note with it: higher = more signal.
Test [4] can be described thus: splicing luciferase reporter signal modulators, primary screen, spliceosome inhibition project, cell-based, HEK293, splice +/- reporter (AID 1101).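 Also: HEK293 cells carrying a splicing-competent luciferase reporter gene; test concentration not given here.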 Particulars: luminescence, 24 h, higher = more signal, called active from +8 up or from −8 down. (In general: In a reporter assay the amount or activity of a reporter protein is the signal.)
Test [5] has as its target Fibroblast growth factor 10 (Homo sapiens) (UniProt O15520). The test is described as follows: FGF10 binders on small-molecule microarrays, primary screen, biochemical, small-molecule microarray, 635 nm fluorescence (AID 1102). Particulars: FGF10 binding, fluorescence 635 nm, higher = more signal.
Test [6] deals with glycogen synthase kinase-3 (GSK3A per assay name; protocol says GSK3B). The experiment in a line: GSK3 binders on small-molecule microarrays, primary screen, biochemical, small-molecule microarray, 635 nm fluorescence, GSK3A (AID 1103). Also: the record names both GSK3A and GSK3B. The note with it: small-molecule microarray binding, fluorescence 635 nm; higher = more signal.
The target in test [7] is Epidermal growth factor receptor (Homo sapiens) (UniProt P00533). The experiment in a line: EGFR binders on small-molecule microarrays, primary screen, biochemical, small-molecule microarray, 635 nm fluorescence (AID 1104).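 Also: score merges 667 nm emission intensity with spot signal to noise over triplicate slides.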 The note with it: EGFR binding, higher = more signal.
Sequence of Epidermal growth factor receptor (Homo sapiens) (P00533 whole entry, looked up): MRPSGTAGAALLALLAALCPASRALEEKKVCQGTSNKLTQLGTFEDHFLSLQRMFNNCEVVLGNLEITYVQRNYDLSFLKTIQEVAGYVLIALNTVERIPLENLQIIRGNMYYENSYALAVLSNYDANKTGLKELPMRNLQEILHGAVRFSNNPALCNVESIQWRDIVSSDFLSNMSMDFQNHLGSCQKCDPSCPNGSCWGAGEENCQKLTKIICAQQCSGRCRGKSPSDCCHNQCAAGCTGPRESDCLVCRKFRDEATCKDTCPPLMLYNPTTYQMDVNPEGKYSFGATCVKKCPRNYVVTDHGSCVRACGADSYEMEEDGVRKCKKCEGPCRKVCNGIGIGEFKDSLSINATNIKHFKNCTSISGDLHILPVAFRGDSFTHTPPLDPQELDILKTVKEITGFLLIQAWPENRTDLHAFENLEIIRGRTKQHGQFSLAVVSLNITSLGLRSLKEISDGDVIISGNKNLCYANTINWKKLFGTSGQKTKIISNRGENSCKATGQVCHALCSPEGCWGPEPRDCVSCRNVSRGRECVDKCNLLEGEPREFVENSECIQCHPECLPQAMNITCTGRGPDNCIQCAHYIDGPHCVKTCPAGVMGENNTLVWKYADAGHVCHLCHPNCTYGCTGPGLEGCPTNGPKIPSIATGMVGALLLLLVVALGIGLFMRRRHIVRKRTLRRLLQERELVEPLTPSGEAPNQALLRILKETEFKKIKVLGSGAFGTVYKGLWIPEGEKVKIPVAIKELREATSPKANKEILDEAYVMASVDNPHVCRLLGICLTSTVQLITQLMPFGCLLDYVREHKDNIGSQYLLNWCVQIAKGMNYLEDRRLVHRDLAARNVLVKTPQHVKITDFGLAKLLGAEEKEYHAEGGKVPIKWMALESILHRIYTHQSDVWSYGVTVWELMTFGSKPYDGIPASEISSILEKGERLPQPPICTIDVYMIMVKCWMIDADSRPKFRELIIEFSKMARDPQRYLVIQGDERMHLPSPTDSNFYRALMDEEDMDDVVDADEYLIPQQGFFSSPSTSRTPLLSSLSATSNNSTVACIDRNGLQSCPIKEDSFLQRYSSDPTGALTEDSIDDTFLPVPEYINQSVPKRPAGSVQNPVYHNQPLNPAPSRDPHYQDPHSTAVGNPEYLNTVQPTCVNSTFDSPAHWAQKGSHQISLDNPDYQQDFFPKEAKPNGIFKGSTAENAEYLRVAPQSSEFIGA
Test [8] has as its target Follistatin-related protein 3 (Homo sapiens) (UniProt O95633). The test is described as follows: FSTL3 binders on small-molecule microarrays, primary screen, biochemical, small-molecule microarray, 635 nm fluorescence (AID 1105).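 Also: score merges emission near 667 nm and signal to noise per printed spot across three slides.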 Particulars: FSTL3 binding, higher = more signal.
Test [9] concerns the target Dickkopf-related protein 1 (Homo sapiens) (UniProt O94907). The test is described as follows: DKK1 binders on small-molecule microarrays, primary screen, biochemical, small-molecule microarray, 635 nm fluorescence scan (AID 1106).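 Also: score merges emission near 667 nm with signal to noise over three replicate slides.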 Particulars: DKK1 binding, higher = more signal.
Test [10] relates to Inhibin beta A chain (activin A). The test is described as follows: INHBA (activin A) binders on microarrays, primary screen, biochemical, small-molecule microarray, 635 nm fluorescence scan (AID 1107).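 Also: mouse activin A protein probed at 4.33 µg/mL on printed slides; score merges bound-protein fluorescence near 667 nm with spot signal-to-noise.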 The note with it: small-molecule microarray binding, higher = more signal.
For test [11], the system named is Human papillomavirus type 1a protein E7 (residues 44-93). The test is described as follows: HPV1a E7 fragment binders on microarrays, primary screen, biochemical, small-molecule microarray, residues 44-93, 635 nm fluorescence (AID 1108).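 Also: E7 fragment applied at 1 µg/mL in TBST for 1 h at 4 C; score combines spot fluorescence with its signal to noise ratio.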 The note with it: small-molecule microarray binding, fluorescence 635 nm; higher = more signal.
A short description of test [12]: modulators of HCV replicon luciferase signal, primary screen, HCV replication inhibitor project, Huh7 cells, luciferase reporter (AID 1109).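 Also: huh7 hepatoma cells harbouring a luciferase neomycin HCV replicon reporter; luciferase luminescence as measure of HCV replicon replication; test concentration not given here.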 The note with it: 48 h, higher = more signal. (In antiviral work, replicon cells carry a viral genome segment that copies itself.)
The target in test [13] is Left-right determination factor 2 (Homo sapiens) (UniProt O00292). The test is described as follows: LEFTY2 binders on small-molecule microarrays, primary screen, biochemical, small-molecule microarray, 635 nm fluorescence scan (AID 1110). Particulars: LEFTY2 binding, higher = more signal.
Sequence of Left-right determination factor 2 (Homo sapiens) (O00292 whole entry, looked up): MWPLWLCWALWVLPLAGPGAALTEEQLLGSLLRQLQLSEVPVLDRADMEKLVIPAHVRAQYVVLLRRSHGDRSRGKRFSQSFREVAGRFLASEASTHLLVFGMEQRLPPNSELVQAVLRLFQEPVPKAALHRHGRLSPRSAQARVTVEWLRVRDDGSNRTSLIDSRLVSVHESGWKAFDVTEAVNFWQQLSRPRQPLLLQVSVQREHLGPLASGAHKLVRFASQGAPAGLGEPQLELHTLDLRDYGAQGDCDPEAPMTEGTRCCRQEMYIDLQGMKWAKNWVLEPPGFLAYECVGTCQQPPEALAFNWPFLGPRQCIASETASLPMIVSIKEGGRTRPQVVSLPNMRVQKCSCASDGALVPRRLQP
Test [14] has as its target Calmodulin-1 (Homo sapiens) (UniProt P0DP23). The experiment in a line: CALM1 binders on microarrays, EGTA buffer, profiling panel, biochemical, small-molecule microarray, Cy5-labelled CALM1 (AID 1111).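 Also: labelled calmodulin applied in Tris saline Tween buffer holding calcium plus EGTA and DTT.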 The note with it: Cy5-CALM1 binding fluorescence, higher = more signal.
The target is the same in test [15]. The test is described as follows: calcium-bound CALM1 binders on microarrays, profiling panel, artefact control for SMM control-protein annotation, biochemical, small-molecule microarray, Cy5-labelled CALM1, plus calcium (AID 1112).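 Also: score merges spot fluorescence with signal to noise from triplicate slides.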 Particulars: Cy5-CALM1 binding fluorescence, higher = more signal.
Test [16] in a line: small-molecule microarray binders of probe aWnt5a, primary screen, biochemical, biotinylated probe, 635/667 nm fluorescence (AID 1113).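 Also: score merges 667 nm fluorescence intensity with signal-to-noise per printed feature.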 Particulars: higher = more signal.
The nature of test [17]: small-molecule microarray binders of probe aShh, primary screen, biochemical, biotinylated probe, 635/667 nm fluorescence (AID 1114).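 Also: probe is biotin-labelled aShh protein from a stem cell growth factor screen; measures binding of labelled protein to compounds printed on the slide; score merges feature fluorescence at 667 nm with signal-to-noise.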 The note with it: higher = more signal.
The nature of test [18]: small-molecule microarray binders of probe aNog, primary screen, biochemical, biotinylated probe, 635/667 nm fluorescence (AID 1115).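 Also: probe is biotinylated aNog protein used at 0.15 µg/mL for 1 h at 4 C; z-score combines 667 nm fluorescence of each spot with its signal to noise.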 The note with it: higher = more signal.
The target of test [19] is Torsin-1A-interacting protein 1 (Homo sapiens) (UniProt Q5JTV8). The test is described as follows: LAP1 binders from COS7 cell lysate, primary screen, small-molecule microarray, 635/667 nm fluorescence (AID 1116). Particulars: COS7-hLAP1 lysate binding, 635 nm fluorescence, higher = more signal.
Sequence of Torsin-1A-interacting protein 1 (Homo sapiens) (Q5JTV8 whole entry, looked up): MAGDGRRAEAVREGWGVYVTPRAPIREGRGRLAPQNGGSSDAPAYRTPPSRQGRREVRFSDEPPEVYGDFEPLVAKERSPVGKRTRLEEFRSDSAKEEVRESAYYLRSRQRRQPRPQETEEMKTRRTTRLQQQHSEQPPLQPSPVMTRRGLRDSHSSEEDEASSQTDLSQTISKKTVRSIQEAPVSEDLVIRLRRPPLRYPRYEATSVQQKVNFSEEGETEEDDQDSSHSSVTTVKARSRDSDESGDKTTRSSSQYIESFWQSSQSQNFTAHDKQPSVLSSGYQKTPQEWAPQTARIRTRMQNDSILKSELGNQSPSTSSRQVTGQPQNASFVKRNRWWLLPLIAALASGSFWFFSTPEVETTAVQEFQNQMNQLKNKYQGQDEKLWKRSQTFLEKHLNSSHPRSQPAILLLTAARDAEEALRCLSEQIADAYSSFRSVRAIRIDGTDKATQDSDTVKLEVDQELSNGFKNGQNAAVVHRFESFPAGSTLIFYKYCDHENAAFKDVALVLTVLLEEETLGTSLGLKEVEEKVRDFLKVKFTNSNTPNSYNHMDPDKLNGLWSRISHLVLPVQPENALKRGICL
Test [20] has as its target Alpha-bungarotoxin (Bungarus multicinctus) (UniProt P60615). The experiment in a line: alpha-bungarotoxin binders on microarray, profiling panel, artefact control for SMM control protein annotation, biochemical, small-molecule microarray, Alexa647 label, 635/667 nm fluorescence (AID 1117). Particulars: alpha-BTX-A647 binding fluorescence, higher = more signal.

The structures appear in SMILES notation. Active and inactive are the calls of the source.

Sequence of Follistatin-related protein 3 (Homo sapiens) (O95633 whole entry, looked up): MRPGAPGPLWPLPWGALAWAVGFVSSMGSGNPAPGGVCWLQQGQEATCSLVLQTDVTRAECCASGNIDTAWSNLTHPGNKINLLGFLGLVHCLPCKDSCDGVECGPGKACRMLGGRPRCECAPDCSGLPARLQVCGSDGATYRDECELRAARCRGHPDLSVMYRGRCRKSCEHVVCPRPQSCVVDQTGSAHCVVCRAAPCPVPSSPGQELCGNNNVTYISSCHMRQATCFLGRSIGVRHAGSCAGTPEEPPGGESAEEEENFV
Sequence of Alpha-bungarotoxin (Bungarus multicinctus) (P60615 whole entry, looked up): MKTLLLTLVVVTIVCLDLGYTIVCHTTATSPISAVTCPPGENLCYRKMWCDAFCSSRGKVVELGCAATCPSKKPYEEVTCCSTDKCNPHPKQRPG
Sequence of Fibroblast growth factor 10 (Homo sapiens) (O15520 whole entry, looked up): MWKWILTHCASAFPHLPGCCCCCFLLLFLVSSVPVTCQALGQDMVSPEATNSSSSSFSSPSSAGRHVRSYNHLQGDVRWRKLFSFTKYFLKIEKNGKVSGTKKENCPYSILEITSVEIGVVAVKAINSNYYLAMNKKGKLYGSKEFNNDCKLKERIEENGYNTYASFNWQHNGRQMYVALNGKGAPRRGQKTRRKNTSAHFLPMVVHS
Sequence of Dickkopf-related protein 1 (Homo sapiens) (O94907 whole entry, looked up): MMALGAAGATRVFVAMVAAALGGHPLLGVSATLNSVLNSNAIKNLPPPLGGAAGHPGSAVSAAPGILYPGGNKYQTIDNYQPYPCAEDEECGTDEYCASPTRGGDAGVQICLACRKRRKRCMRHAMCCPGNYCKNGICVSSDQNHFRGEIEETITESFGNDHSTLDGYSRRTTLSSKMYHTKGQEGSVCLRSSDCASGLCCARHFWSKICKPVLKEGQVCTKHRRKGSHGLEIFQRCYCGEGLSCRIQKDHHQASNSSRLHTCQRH

In the case of `O=C1C[C@@](C(=O)NCC(F)(F)F)(c2ccc([N+](=O)[O-])cc2)[C@@H](c2ccc(CO)cc2I)N1CC12CC3CC(CC(C3)C1)C2`, the composite z-score in [1] is 1.5; in test [2] it was -0.113; in test [3], 0.0558; in test [5] it was 0.343; in test [6] it was 0.785; in test [7] it was 0.237. For the same molecule, the composite z-score in test [8] was 0.406; in [9], -0.0464; in test [10] it was 0.227; in test [11], 1.31; in [13] it was 0.0604; in test [14], 0.595. Also, the composite z-score in test [15] is 0.149; in [16], -0.0843; in test [17], -0.314; in test [18], -0.229; in test [19] it was 0.349; in [20], 1.23. The figures for the z-score in [4] and in [12] were -1.85 (inactive) and -3.3, respectively.

With `O=C1O[C@H](c2ccccc2)[C@H](c2ccccc2)N2[C@H]1[C@@H](C(=O)N1CCCCCCC1)[C@]1(C(=O)Nc3ccc(C#CCCO)cc31)[C@H]2c1ccc(O)cc1`, the composite z-score is 2.11 in test [1]; 2.97 in [2]; 1.72 in [3]; 1.67 in [5]; 1.47 in [6]; 1.99 in [7]. The composite z-score in test [8] is 1.74; in test [9] it was 2.7; in test [10], 1.96; in test [11] it was 1.52; in test [13] it was 1.69; in test [14] it was 3.02. Also, the composite z-score in test [15] is 1.75; in test [16] it was 1.62; in test [17] it was 2.01; in test [18] it was 0.939; in test [19] it was 5.54; in test [20] it was 4.23. Moreover, the z-score was -0.547 (inactive) in [4] and -0.637 in test [12].

As for `CC(C)c1ccc(NN2C(C(O)c3ccccc3)C=CC3C(=O)N(c4ccccc4)C(=O)C32)cc1` (stereo not given), the composite z-score in test [1] is 1.26; in test [2], 1.25; in test [3] it was 0.98; in test [5], 0.715; in [6], 0.522; in test [7], -0.144. The composite z-score in test [8] is 0.634; in test [9], -0.624; in test [10], 0.546; in test [11] it was 1.33; in test [13] it was -0.636; in [14], 0.793. For the same molecule, the composite z-score worked out at 0.7 in test [15]; 0.235 in [16]; 0.171 in test [17]; 0.0811 in test [18]; 0.588 in [19]; 1.67 in [20]. For the same molecule, the z-score in test [4] was -0.648 (inactive); in test [12], 0.618.

Turning to `CC(C)(C)OC(=O)CC[C@@]1(C(N)=O)N=C(c2ccc(OCCCO)cc2)O[C@@H]1c1ccccc1CN=[N+]=[N-]`, the composite z-score turned out to be 0.469 in test [1]; 1.42 in test [2]; 1.08 in [3]; 1.48 in test [5]; 1.1 in test [6]; 0.0813 in test [7]. Also, the composite z-score in test [8] was 0.211; in test [9], -0.105; in [10] it was 0.854; in test [11], 1.35; in test [13] it was -0.0243; in [14], 2.47. Also, the composite z-score turned out to be 1.9 in test [15]; 0.188 in [16]; 0.553 in [17]; 1.52 in [18]; 1.48 in [19]; 2.58 in [20]. Moreover, the z-score is -0.169 (inactive) in test [4] and 0.0506 in [12].

Take `[N-]=[N+]=Nc1ccccc1C[C@@]1(C(=O)NCc2ccccc2)N=C(c2ccc(OCCCO)cc2)O[C@@H]1c1ccccc1`: the composite z-score stood at 1.22 in [1]; 0.95 in test [2]; 1.03 in test [3]; 1.14 in test [5]; 1.29 in test [6]; 0.165 in test [7]. For the same molecule, the composite z-score in test [8] was found to be 1.06; in test [9], 0.313; in [10], 0.838; in [11], 1.08; in test [13], 0.262; in test [14] it was 1.41. The composite z-score amounted to 0.313 in test [15]; 0.534 in [16]; 0.0326 in test [17]; 2.22 in [18]; 1.13 in [19]; 0.39 in [20]. The values for the z-score in test [4] and in [12] were -0.0448 (inactive) and -1.76, respectively.

As to `C=CCC(OC(C)=O)[C@@H]1[C@@H](N(Cc2cccc3ccccc23)C(=O)c2ccc(C)cc2)c2cc(OCCCO)ccc2N1C(=O)Cc1ccc2ccccc2c1` (stereo not given in full), the composite z-score in [1] is -0.542; in test [2], 0.0891; in test [3], 0.135; in test [5], -0.123; in [6], -0.0662; in test [7] it was 0.13. Further, the composite z-score in test [8] was -0.345; in [9], 0.248; in [10], 1.34; in test [11], -0.857; in test [13] it was -0.163; in test [14], 1.1. The composite z-score was 0.709 in [15]; -0.0718 in [16]; -0.0553 in test [17]; 0.0588 in [18]; 0.54 in test [19]; 0.273 in test [20]. Moreover, the z-score in test [4] was -1.86 (inactive); in test [12], 0.198.

These data come from PubChem BioAssay.
